Several values for one entry are separate records, joined by “and”; a condition that tells them apart may be missing. Equal values may be shown once. Records with an inconclusive call do not appear. Activity calls are given as the source filed them. Unless noted, calls come from the whole dose curve; as a rule, active = well fitted curve in the direction sought with a large enough effect; inconclusive = small, poorly fitted or top-dose-only effect, or another doubt; inactive = no such curve, though single readings can be large; an effect the other way counts as inactive or inconclusive.

Data on 35 compounds can be found in PubChem BioAssay (NCATS).

The target of experiment [1] is Rap guanine nucleotide exchange factor 3 (Homo sapiens) (UniProt O95398). Description: Confirmatory qHTS for antagonist of cAMP-regulated guanine nucleotide exchange factor 3 (EPAC1) (AID 1645880). Note: nearly all actives have a fitted effect of over 55% in size. Note: potency is the fitted concentration of half-maximal effect. The method in brief:
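Released BODIPY-GDP fluoresces less than Rap1-bound BODIPY-GDP; the signal is followed at 480/540 nm at 5-min intervals over 30 min, after 5 min at room temperature. Reactions contain 100 nM EPAC1, 250 nM RAP1B-BODIPY-GDP and 50 uM GDP; results are normalized to ATA and DMSO.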
A general note: qHTS replaces the single test concentration by a dilution series.

Experiment [2] shares this target. Description: Confirmatory qHTS for agonist of cAMP-regulated guanine nucleotide exchange factor 3 (EPAC1) (AID 1645881). Note: nearly all actives have a fitted effect of over 75% in size. Note: potency is the fitted concentration of half-maximal effect.
For experiment [3], the target named is Rap guanine nucleotide exchange factor 4 (Homo sapiens) (UniProt Q8WZA2). Nature of the experiment: Confirmatory qHTS for agonist of cAMP-regulated guanine nucleotide exchange factor 4 (EPAC2) (AID 1645884).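 Note: nucleotide exchange releases bodipy-GDP from Rap1 and this lowers its fluorescence; nearly all actives have a fitted effect of over 65% in size.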 Note: potency is the fitted concentration of half-maximal effect.
Sequence of Rap guanine nucleotide exchange factor 4 (Homo sapiens) (Q8WZA2 whole entry, looked up): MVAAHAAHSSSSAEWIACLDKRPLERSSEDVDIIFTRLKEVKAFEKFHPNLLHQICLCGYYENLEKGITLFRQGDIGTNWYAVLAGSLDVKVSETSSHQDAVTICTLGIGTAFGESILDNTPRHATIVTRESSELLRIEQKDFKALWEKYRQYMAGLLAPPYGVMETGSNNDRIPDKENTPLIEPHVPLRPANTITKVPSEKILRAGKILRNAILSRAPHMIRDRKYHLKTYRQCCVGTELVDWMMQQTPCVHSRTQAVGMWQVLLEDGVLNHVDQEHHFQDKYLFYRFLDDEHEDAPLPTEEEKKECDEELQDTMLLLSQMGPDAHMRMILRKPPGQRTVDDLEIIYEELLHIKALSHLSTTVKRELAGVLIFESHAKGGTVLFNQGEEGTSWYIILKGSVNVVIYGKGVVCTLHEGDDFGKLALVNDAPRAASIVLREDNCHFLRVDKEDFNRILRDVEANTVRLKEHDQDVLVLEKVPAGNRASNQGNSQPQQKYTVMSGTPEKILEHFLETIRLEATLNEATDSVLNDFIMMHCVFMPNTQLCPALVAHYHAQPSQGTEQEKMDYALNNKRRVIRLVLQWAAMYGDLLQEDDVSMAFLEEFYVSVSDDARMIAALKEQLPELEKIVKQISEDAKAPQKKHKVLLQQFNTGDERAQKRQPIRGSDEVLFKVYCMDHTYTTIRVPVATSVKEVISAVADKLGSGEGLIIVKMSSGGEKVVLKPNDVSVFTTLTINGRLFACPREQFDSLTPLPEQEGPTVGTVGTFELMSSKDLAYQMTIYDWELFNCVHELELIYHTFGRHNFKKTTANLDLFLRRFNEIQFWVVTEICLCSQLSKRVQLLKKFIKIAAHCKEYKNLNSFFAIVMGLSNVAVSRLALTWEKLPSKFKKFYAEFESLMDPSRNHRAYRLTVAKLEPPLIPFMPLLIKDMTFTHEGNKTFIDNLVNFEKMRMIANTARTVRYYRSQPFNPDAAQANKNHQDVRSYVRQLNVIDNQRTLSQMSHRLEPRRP
For experiment [4] the target is unchanged. Nature of the experiment: Confirmatory qHTS for antagonist of cAMP-regulated guanine nucleotide exchange factor 4 (EPAC2) (AID 1645885). For activity change, negative = inhibition: % is set by controls: 0 for no effect and ±100 for the full control effect. Note: nearly all actives have a fitted effect of over 25% in size. Note: potency is the fitted concentration of half-maximal effect.
Experiment [5] concerns the target Rap guanine nucleotide exchange factor 3 (Homo sapiens) (UniProt O95398). Description: Counterscreen qHTS for antagonist of cAMP-regulated guanine nucleotide exchange factor 3 (EPAC1) (AID 1645888). Note: % of control where 0% means no effect. In a few lines:
(§1)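 Rap1B-BODIPY-GDP 250 nM + GDP 50 uM; cpds 7-pt, final 9.74 nM–152 uM (activator mode) or from 7.32 nM upwards (inhibitor mode); RT; FI 480/540 nm at 5 and 30 min, then ± cAMP, reread.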
Background: The purpose of a counterscreen is to sort out artefacts and off-target activity.

The target is the same in experiment [6]. Nature of the experiment: Counterscreen qHTS for agonist of cAMP-regulated guanine nucleotide exchange factor 3 (EPAC1) (AID 1645889). Note: % of control where 0% means no effect; nearly all actives have a fitted effect of over 40% in size. The method in brief:
as §1

The target of experiment [7] is Catechol O-methyltransferase (Homo sapiens) (UniProt P21964). Nature of the experiment: Confirmatory Screen for Target Class Profiling of Small Molecule Inhibitors of Methyltransferases (AID 1745852; calls by dose curve; note: potency is the fitted concentration of half-maximal effect; for activity change, negative = inhibition: % is set by controls: 0 for no effect and ±100 for the full control effect). To be noted: MTase-Glo luminescence, SAH detection, recombinant enzyme; measured here: COMT max response; stronger effect = lower value.
Sequence of Catechol O-methyltransferase (Homo sapiens) (P21964 whole entry, looked up): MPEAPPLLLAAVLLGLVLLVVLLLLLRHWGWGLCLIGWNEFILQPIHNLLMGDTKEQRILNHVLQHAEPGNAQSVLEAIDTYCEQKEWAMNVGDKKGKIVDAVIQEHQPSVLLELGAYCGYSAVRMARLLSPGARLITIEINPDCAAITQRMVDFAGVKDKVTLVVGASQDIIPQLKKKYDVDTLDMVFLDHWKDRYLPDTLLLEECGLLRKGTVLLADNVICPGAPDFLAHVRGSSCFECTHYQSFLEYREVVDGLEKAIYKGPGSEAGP
Experiment [8] has as its target Guanidinoacetate N-methyltransferase (Homo sapiens) (UniProt Q14353). Described as above. To be noted: MTase-Glo luminescence, SAH detection, recombinant enzyme; activity change, negative = inhibition: at 57.3 µM (top of the series).
Experiment [9] is described as follows: Primary qHTS for inhibitors of nuclear receptor binding SET domain protein 2 (NSD2) in an isogenic RCH-ACV NSD2 p.E1099K mutant (9B) (AID 1645876). Note: nearly all actives have a fitted effect of over 70% in size. Note: potency is the fitted concentration of half-maximal effect.
Experiment [10] is described as follows: Primary qHTS for inhibitors of nuclear receptor binding SET domain protein 2 (NSD2) in an RCH-ACV wild type WT cells (2C) (AID 1645877). Note: nearly all actives have a fitted effect of over 70% in size. Note: potency is the fitted concentration of half-maximal effect. From the text: Assay Provider: Jonathan D. Licht, MD
University of Florida College of Medicine, Gainesville, FL
Mutations in epigenetic regulators are common in relapsed pediatric acute lymphoblastic leukemia (ALL). Here, we uncovered the mechanism underlying the relapse of ALL driven by an activating mutation of the NSD2 histone methyltransferase (p.E1099K). […] Correction of this mutation restored glucocorticoid sensitivity. The transcriptional response to glucocorticoids was blocked in NSD2 mutant cells due to depressed glucocorticoid receptor (GR) levels and the failure of glucocorticoids to autoactivate GR expression. […] Pre-treatment of NSD2 p.E1099K cell lines and PDX samples with PRC2 inhibitors reversed glucocorticoid resistance in vitro and in vivo.
High-throughput drug screening of isogenic RCH-ACV cell lines was performed at the National Center for Advancing Translational Science (NCATS), National Institutes of Health as previously described (1). Briefly, isogenic RCH-ACV NSD2 p.E1099K mutant (9B) and WT cells (2C) were plated at 500 cells/well in a 1536-well plate with a 72-hour incubation with compounds prior to addition of CellTiter-Glo to assess cell viability. NCATS libraries screened include: NPC, MIPE 5.0, Kinase and NPACT. To determine compound activity in the qHTS assay, the concentration-response data for each sample was plotted and modeled by a four-parameter logistic fit yielding IC50 and efficacy (maximal response) values. The area under the curve (AUC) of the dose-response curve ensures both efficacy (magnitude of cell killing) and potency (concentration that elicits cell killing) are accounted for in the analysis of activity.
1. Tobie D Lee, Olivia W Lee, Kyle R Brimacombe, Lu Chen, Rajarshi Guha, Sabrina Lusvarghi, Bethilehem G Tebase, Carleen Klumpp-Thomas, Robert W Robey, Suresh V Ambudkar, Min Shen, Michael M Gottesman, Matthew D Hall. A High-Throughput Screen of a Library of Therapeutics Identifies Cytotoxic Substrates of P-glycoprotein. Mol Pharmacol. 2019, Nov;96(5):629-640.

Sequence of Rap guanine nucleotide exchange factor 3 (Homo sapiens) (O95398 whole entry, looked up): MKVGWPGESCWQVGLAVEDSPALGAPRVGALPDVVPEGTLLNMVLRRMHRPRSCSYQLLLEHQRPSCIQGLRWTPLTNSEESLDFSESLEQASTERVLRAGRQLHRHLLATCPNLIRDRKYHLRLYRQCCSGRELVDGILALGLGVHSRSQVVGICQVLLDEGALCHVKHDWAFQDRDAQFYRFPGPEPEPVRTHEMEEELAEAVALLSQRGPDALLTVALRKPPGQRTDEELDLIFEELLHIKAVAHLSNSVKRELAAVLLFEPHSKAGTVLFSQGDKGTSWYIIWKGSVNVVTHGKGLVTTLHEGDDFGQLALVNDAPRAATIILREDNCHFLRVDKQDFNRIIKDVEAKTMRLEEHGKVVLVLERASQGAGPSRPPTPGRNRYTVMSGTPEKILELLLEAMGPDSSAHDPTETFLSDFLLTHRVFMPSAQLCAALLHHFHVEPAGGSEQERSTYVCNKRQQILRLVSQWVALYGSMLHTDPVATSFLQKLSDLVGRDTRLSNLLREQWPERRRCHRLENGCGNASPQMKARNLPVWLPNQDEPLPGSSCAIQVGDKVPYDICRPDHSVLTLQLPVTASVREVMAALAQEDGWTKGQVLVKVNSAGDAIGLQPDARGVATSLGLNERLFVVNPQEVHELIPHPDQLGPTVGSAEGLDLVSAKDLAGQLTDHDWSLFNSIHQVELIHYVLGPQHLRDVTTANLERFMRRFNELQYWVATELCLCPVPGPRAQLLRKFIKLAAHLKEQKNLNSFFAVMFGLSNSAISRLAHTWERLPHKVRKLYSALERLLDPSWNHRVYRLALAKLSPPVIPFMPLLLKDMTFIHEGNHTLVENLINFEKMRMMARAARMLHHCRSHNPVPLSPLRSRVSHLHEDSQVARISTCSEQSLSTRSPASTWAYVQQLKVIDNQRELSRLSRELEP

Turning to `Nc1ncnc2c1nc(Sc1ccc(Cl)cc1)n2[C@H]1OC2COP(=O)(O)O[C@@H]2C1O` (stereo partly drawn), the Potency in experiment [1] was 0.789 µM (active); in [2] it was 998 nM (active); in experiment [3], 1.77 µM (active); in experiment [4], 1.97 µM (active).
Consider `CCCC[C@@]1(C2CCCC2)Cc2cc(OCC(=O)O)c(Cl)c(Cl)c2C1=O`, for which the Potency result in [2] and in experiment [3] was “inactive” throughout. Besides, the Potency in [4] was 6.01 µM (active) and 3.5 µM (active). The outcome in [5] and in [6] was “inactive” in each case. Moreover, the activity in [7] came out at 8.39%. Moreover, in experiment [8], the activity change, negative = inhibition worked out at 7.65%.
Take `CC(=O)NCCc1c[nH]c2ccc(O)cc12`: the Potency entry in [9] was “inactive”.
Regarding `N#Cc1cc([N+](=O)[O-])c2sc(C(N)=O)[n+]([O-])c2c1`, the Potency in experiment [9] was 8.2 µM (active); in experiment [10] it was 10.3 µM (active).
Take `C[C@H](NC(=O)/C(C#N)=C/c1ccc(O)c(O)c1)c1ccccc1`: the Potency entry in experiment [2], in [3] and in experiment [4] was “inactive” in each case. Also, in experiment [7], the activity stood at 72.5%. In addition, the activity change, negative = inhibition in [8] stood at 2.74%.
In the case of `CN1Cc2sccc2C(c2ccc(O)c(O)c2)C1` (stereo not drawn), in experiment [7], the activity came out at 138%. For the same compound, in [8], the activity change, negative = inhibition is 1.26%.
Take `CCCC(=O)NCCc1c2n(c3ccc(OC)cc13)CCCc1ccccc1-2`: the Potency result in [1], in [2] and in experiment [3] was “inactive” in each case. For the same compound, the Potency in experiment [4] is 7.84 µM (active).
In the case of `CC1=C(/C=C/C(C)=C/C=C/C(C)=C\C(=O)O)C(C)(C)CCC1`, the Potency entry in [9] and in [10] was “inactive” throughout.
Regarding `C[C@@]1(C2CCCC2)Cc2cc(OCC(=O)O)c(Cl)c(Cl)c2C1=O`, the Potency result in experiment [1], in [2] and in experiment [3] was “inactive” each time. In experiment [4], the Potency is 17.5 µM (active). Further, in experiment [7], the activity was 5.42%. In [8], the activity change, negative = inhibition stood at 7.12%.
For `c1ccc(C(NCc2cccnc2)(c2ccccc2)c2ccccc2)cc1`, the Potency result in experiment [1] and in experiment [2] was “inactive” in each case. For the same compound, the Potency in experiment [4] is 1.11 µM (active).
For the compound `Nc1ncnc2c1nc(Br)n2C1OC2COP(=O)(O)O[C@@H]2C1O` (stereo partly drawn), the Potency in experiment [1] is 3.14 µM (active); in experiment [2], 4.46 µM (active) and 3.97 µM (active); in [3], 3.54 µM (active) and 3.16 µM (active); in [4], 5.55 µM (active) and 3.93 µM (active).
Consider `CC(=O)N[C@@H](Cc1c[nH]c2ccccc12)C(=O)OCc1cc(C(F)(F)F)cc(C(F)(F)F)c1`, for which the Potency result in [2] and in experiment [3] was “inactive” throughout. Moreover, in experiment [4], the Potency was 35 µM (active).
Turning to `COc1cc(/C=C(\C#N)C(=O)Nc2nnc(C(F)(F)F)s2)ccc1OCc1ccc(C(F)(F)F)cc1C(F)(F)F`, the Potency entry in experiment [9] and in experiment [10] was “inactive” in each case.
Regarding `O=C1Nc2ccc(I)cc2/C1=C/c1cc(Br)c(O)c(Br)c1`, the Potency entry in experiment [10], in [2] and in [3] was “inactive” each time. The Potency in [1] is 19.8 µM (active); in experiment [4] it was 35 µM (active).
As to `COC(=O)C1=C(C)NC(C)=C([N+](=O)[O-])C1c1ccccc1C(F)(F)F` (stereo not drawn), the Potency entry in experiment [2], in experiment [3] and in [4] was “inactive” each time. Also, the outcome in [5] and in experiment [6] was “inactive” each time.
Take `NC/C=C\C(=O)O`: the activity in [7] was -3.77%. Moreover, in experiment [8], the activity change, negative = inhibition worked out at 4.36%.
Taken in the same sequence, the figures for `C[C@](Cc1ccc(O)c(O)c1)(NN)C(=O)O` were 156% and 0.684%.
On to `CCCc1c(OCCCOc2ccc(OCC(=O)O)cc2)ccc(C(C)=O)c1O`, for which the Potency result in experiment [10], in experiment [2] and in experiment [3] was “inactive” each time. The Potency in [4] was 15.6 µM (active). Further, the outcome in experiment [5] and in [6] was “inactive” throughout. For the same compound, the activity in experiment [7] amounted to 14.3%. Moreover, the activity change, negative = inhibition in [8] came to 1.18%.
For the compound `Nc1ncnc2c1c(-c1ccc(Oc3ccccc3)cc1)cn2C1CCCC1`, the Potency in [9] is 1.64 µM (active); in experiment [10], 2.59 µM (active).
In the case of `CC(/C=C/c1cccc(Oc2ccc(F)cc2)c1)N(O)C(N)=O` (stereo not drawn), the Potency result in experiment [1], in experiment [2] and in [3] was “inactive” in each case. The Potency in experiment [4] is 44.1 µM (active).
As to `CC(C)(CO)Cc1cc(C(C)(C)C)c(O)c(C(C)(C)C)c1`, the Potency result in [2] and in [3] was “inactive” in each case. For the same compound, the Potency in experiment [4] was 49.4 µM (active).
In the case of `COc1ccc(CCn2nnnc2C2(c3ccc(C)cc3)CC2)cc1`, the Potency result in [1] and in [2] was “inactive” in each case.
For `CN(C)S(=O)(=O)c1ccc2c(c1)/C(=C/c1cc3c([nH]1)CCCC3)C(=O)N2`, the Potency in experiment [10] is 2.59 µM (active).
On to `O=C(O)Cc1ccc(O)c(O)c1`, for which, in [7], the activity turned out to be 122%. Further, in experiment [8], the activity change, negative = inhibition came to 5.19%.
For the compound `O=C1Cc2c([nH]c3ccc(Br)cc23)-c2ccccc2N1`, the Potency in experiment [9] is 6.51 µM (active); in experiment [10] it was 5.8 µM (active).
For `O=C(O)/C=C/c1ccc(O)c(O)c1`, the activity in [7] was found to be 150%. Also, in experiment [8], the activity change, negative = inhibition was 0.674%.
As to `C=CCN1CCc2c(cc(O)c(O)c2Cl)C(c2ccccc2)C1` (stereo not drawn), the activity in experiment [7] came out at 72.4%. Moreover, in experiment [8], the activity change, negative = inhibition is 5.83%.
On the same counts, the results for `C=CCN1CCc2cc(O)c(O)cc2C(c2ccccc2)C1` (stereo not drawn) are 101% and 8.51%.
On to `CC[C@@H]1Cc2cc(O)ccc2C2=C1c1ccc(O)cc1C[C@H]2CC`, for which the activity in [7] stood at 9.67%. Further, in [8], the Potency is 43.2 µM (active).
Turning to `O=c1[nH]ccc2c(O)cccc12`, the activity in [7] came to 1.23%. Besides, the activity change, negative = inhibition in experiment [8] worked out at 2.16%.
For `N#C/C(=C\c1ccc(O)c(O)c1)C(=O)NCCCNC(=O)/C(C#N)=C/c1ccc(O)c(O)c1`, in experiment [7], the activity was -50.9%. Also, the Potency in experiment [8] was 4.85 µM (active).
Turning to `Clc1nccc2c1ccc1ccccc12`, in experiment [7], the activity was found to be 4.56%. In addition, in [8], the activity change, negative = inhibition was 3.35%.
For the compound `Brc1c(Br)c(Br)c2[nH]cnc2c1Br`, in experiment [7], the activity was -26.1%. Further, the Potency in experiment [8] is 27.3 µM (active).
For the compound `NCC(O)C1CCCCCCC1` (stereo not drawn), the activity in experiment [7] was -3.91%. Moreover, the activity change, negative = inhibition in [8] stood at 2.24%.
`Cn1c(=O)c2[nH]c(-c3ccc(S(=O)(=O)O)cc3)nc2n(C)c1=O`: in experiment [7], the activity is -8.67%. Further, the activity change, negative = inhibition in [8] came out at 1.75%.
